Measurements from PubChem BioAssay AID504847 (National Center for Advancing Translational Sciences (NCATS), 2011).
“And” between values parts separate entries of the source, which are not always exact repeats. Equal values may be shown once. Out of some 400,000 compounds screened, about 3,700 (0.93%) were called active. Roughly 3% stayed inconclusive and do not appear here. The sample holds actives, similar compounds and a random draw of the others, so the mix is not that of the screen. A number with no mark means an inactive call. Calls follow the shape of the dose curve; as a rule, active = well fitted inhibition curve with a large enough effect; inconclusive = small, poorly fitted or top-dose-only effect, or another doubt; inactive = no such curve, though single readings can be large or run the other way.

Target: Vitamin D3 receptor (Homo sapiens) (UniProt P11473)
Assay: Inhibitors of the vitamin D receptor (VDR): qHTS
Conditions: VDR-SRC2-3 peptide fluorescence polarization, 2 h; max response, negative = inhibition: hits give low values
Summary of the method: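 Signal is fluorescence polarization, reporting how far test compounds block the interaction of VDR with the SRC2-3 coregulator peptide after a 2 h room-temperature incubation.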
% is scaled to controls: 0 for no effect and ±100 for the full control effect; potency is read from the fitted curve at half-maximal effect.

Vitamin D3 receptor (Homo sapiens), sequence (P11473 whole entry, looked up): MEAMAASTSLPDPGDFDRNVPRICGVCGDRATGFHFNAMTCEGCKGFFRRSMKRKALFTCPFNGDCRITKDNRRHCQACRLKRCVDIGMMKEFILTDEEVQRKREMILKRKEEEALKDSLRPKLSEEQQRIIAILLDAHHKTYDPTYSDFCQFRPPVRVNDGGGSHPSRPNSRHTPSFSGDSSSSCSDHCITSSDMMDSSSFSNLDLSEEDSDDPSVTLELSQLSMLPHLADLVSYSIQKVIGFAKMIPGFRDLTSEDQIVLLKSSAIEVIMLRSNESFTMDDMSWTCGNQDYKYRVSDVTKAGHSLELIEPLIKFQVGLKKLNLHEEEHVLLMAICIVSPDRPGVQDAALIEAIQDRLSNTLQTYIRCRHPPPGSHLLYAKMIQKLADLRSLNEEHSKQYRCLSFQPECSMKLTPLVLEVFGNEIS

Compound | Potency | max response, negative = inhibition
CCc1cc2c(cc3c(=O)n(CC(=O)NCc4cccc(Cl)c4)nc(CC)n32)s1 | – | -17.2%
Oc1c(C(c2ccccn2)N2CCOCC2)ccc2cccnc12 (stereo not drawn) | 17.8 µM (active) | –
CCCCOc1ccc(CN2C(=O)C(=O)c3cc(Br)cc(C)c32)cc1OC | 14.1 µM (active) | –
C[C@@H](NC(=O)OC(C)(C)C)c1nnc(S(=O)(=O)Cc2ccccc2)o1 | 28.2 µM (active) | –
Cc1c(C(=O)Nc2cccc(Cl)c2)oc2ccc(S(=O)(=O)N3CCOCC3)cc12 | – | -9.71%
COc1cc2c(cc1OC)[C@@H](Cc1cc(OC)c(OC)c(OC)c1)[N+](C)(CCCOC(=O)CC/C=C/CCC(=O)OCCC[N+]1(C)CCc3cc(OC)c(OC)cc3[C@H]1Cc1cc(OC)c(OC)c(OC)c1)CC2 (stereo partly drawn) | – | 3.39%
Cc1ccc(C(NC(=O)N2CCCC2)C(Cl)(Cl)Cl)cc1F (stereo not drawn) | – | 6.9%
COc1ccccc1-c1noc(CSc2nnc(-c3ccccc3)n2-c2ccc(C)c(C)c2)n1 | – | 5.39%
COC(=O)c1ccc(NC(=O)CSc2n[nH]c(-c3ccccc3)n2)cc1 | – | 9.27%
Cc1cn([C@H]2CC(F)[C@@H](CO)O2)c(=O)[nH]c1=O (stereo partly drawn) | – | -2.1%
Cc1ccc(-c2ccc(/C=N/NC(=O)CN3CCOCC3)o2)cc1[N+](=O)[O-] | 2.51 µM (active) | –
COc1ccc(OCc2n[nH]c(=S)n2N)cc1 | 35.5 µM (active) | –
COCCNC(=O)CSc1nc(-c2ccccc2)[nH]c1-c1ccc(C)cc1 | – | -12.4%
CCCn1c2ccccc2c2cnn(CC(=O)NCCCOC(C)C)c(=O)c21 | – | 4.17%
CC(C)c1ccc(NC(=S)NNc2ccc(Cl)c(C(=O)O)c2)cc1 | 39.8 µM (active) | –
CCOC(=O)C1=NO[C@@]2(C=C(Br)C(=O)[C@H]3O[C@H]32)C1 | 11.2 µM (active) | –
CCOc1ccc(S(=O)(=O)Nc2ccc3oc4c(c3c2)CC(C)CC4)cc1 (stereo not drawn) | – | -17.2%
COc1ccc(OC)c([C@H](O)CNC(=O)CN)c1 | – | 6.34%
COc1ccc(CNC(=O)C2=Cc3cccc(OC)c3OC2)cc1OC | – | -2.19%
COc1ccc(-c2nc3ccccc3s2)cc1NC(=O)COc1ccccc1C | – | 1.1%
Cc1c2cnn(-c3ccccc3)c(=O)c2c(C)n1C(C)C(=O)Nc1ccc(Br)cc1F (stereo not drawn) | – | 11.8%
Cc1ccc(-c2nc3cccc(C)n3c2Nc2ccc3c(c2)OCCO3)cc1 | – | -25.9%

Compound | Potency | max response, negative = inhibition
O=C(c1cnn(-c2ccc(F)cc2)c1-n1cccc1)N1CCN(c2ccc(F)cc2)CC1 | – | -3.32%
COC(=O)c1cc(NC(=O)CCc2c(C)nc3c4c(C)cc(C)nc4nn3c2C)cc(C(=O)OC)c1 | – | -12%
COc1ccc(Cl)cc1NC(=O)c1sc2nc3c(cc2c1N)CN(C)CC3 | – | -1.58%
CCOC(=O)c1c(NC(=O)COc2cc(C)ccc2C(C)C)sc(C)c1C | 39.8 µM (active) | –
CC(C)(C)c1ccc(C(=O)NNC(=O)Cc2ccccc2)cc1 | – | 3.53%
Cc1ccc(C(=O)Nc2ccc(OCc3cc(=O)n4c(C)csc4n3)cc2)cc1 | – | -1.83%
CC(Sc1nnnn1C)C(=O)NC(=O)NC1CCCCC1 (stereo not drawn) | – | 15%
Cc1cc(C(=O)NNS(=O)(=O)c2ccccc2C(F)(F)F)nn1C(C)(C)C | – | 3.25%
CCOC(=O)c1ccc(NC(=O)C2CC(=O)N(c3ccc4c(c3)OCCO4)C2)cc1 (stereo not drawn) | – | -6.01%
CSc1nnc(NC(=O)c2nc(S(=O)(=O)Cc3ccc(C)cc3)ncc2Cl)s1 | 11.2 µM (active) | –
Cc1ccc2nc(NC(=O)c3nc(SCc4ccccc4F)ncc3Cl)sc2c1 | – | 1.04%
COc1cc(NC(=O)c2noc3c2CSc2ccccc2-3)cc(OC)c1OC | – | 1.93%
COc1ccc(-c2nc3scc(CCNS(=O)(=O)c4cc(F)ccc4OC)n3n2)cc1OC | – | 0.564%
CCN(CC)C(=O)CSc1nnc(CNc2ccc(F)cc2)n1Cc1ccco1 | – | 6.05%
O=C(Cc1ccccc1)Nc1sc2c(c1C(=O)Nc1ccc(Br)cc1)CCC2 | – | 1.17%
CCCS(=O)(=O)N1CCC(CCOc2ccccc2)(C(=O)OCC)CC1 | – | -9.73%
Cc1cccn2c(=O)c(C(=O)NC(C)c3ccccc3)cnc12 (stereo not drawn) | – | -16%
Cc1ccccc1NC(=O)Cn1c(=O)n(CCCCC(=O)NCc2ccccc2Cl)c(=O)c2ccccc21 | – | -9.56%
Cc1cccc(C2CC(=O)Oc3c2c(=O)n(C)c2ccccc32)c1 (stereo not drawn) | – | 0.823%
COc1cccc(-c2n[nH]c3c2C(c2cccc(O)c2)N(C)C3=O)c1 (stereo not drawn) | – | 9.73%
CCN(CCCNC(=O)Cn1ncc2c([nH]c3ccccc32)c1=O)c1cccc(C)c1 | – | 2.86%
CCOc1ccc2nc(N3CCCC(C(=O)Nc4cc(C)ccc4C)C3)sc2c1 (stereo not drawn) | – | 5.91%

Compound | Potency | max response, negative = inhibition
Cc1ccc(S(=O)(=O)c2nc(-c3cccs3)oc2N2CCCCC2)cc1 | – | 28.2%
Nc1ccc2nc3c(=O)[nH]c(=S)[nH]c3nc2c1 | 79.4 µM (active) | –
COc1ccc(C2CC(=O)Nc3c2c(=O)nc2c(C)cccn32)cc1OC (stereo not drawn) | – | 12.4%
Cc1cccc(NC(=O)CSc2nc(-c3ccco3)cc(C(F)(F)F)n2)c1C | – | -20.2%
O=C(O)c1ccc(Nc2nc(-c3ccccc3)c3cc(Br)ccc3n2)cc1 | – | -8.21%
COc1ccc(CCN=C2SCC(=O)N2Cc2ccccc2)cc1OC | – | 3.18%
COc1cccc(NC(=O)CSC2=Nc3ccccc3C3=NC(CC(=O)NC4CCCCC4)C(=O)N23)c1 (stereo not drawn) | – | 1.75%
Cc1nc2cnc(N3CCNCC3)nc2n(CCc2ccccc2)c1=O | – | -10.9%
CCOc1ccc(C(=O)CCN2CCOCC2)cc1 | 50.1 µM (active) | –
O=C(CSc1nc(-c2ccccc2)cs1)Nc1cccc([N+](=O)[O-])c1 | – | -15.3%
O=C(NC1CC(=O)N(c2ccc(F)cc2)C1)C1CCCCC1 (stereo not drawn) | – | -2.82%
O=S(=O)(c1ccccc1)c1nc(-c2ccc(Cl)cc2Cl)oc1N1CCCCC1 | – | 1.4%
Cc1c(-c2nsc(NC(=O)c3cccc(Cl)c3)n2)nnn1-c1ccccc1C(F)(F)F | – | 1.99%
COc1cc(C(=O)N2CCC(c3ccncc3)CC2)cc(OC)c1OC | – | 6.52%
COc1ccc(CCC(=O)c2c(O)cc(OC3OC(CO)C(O)C(O)C3O[C@@H]3OC(C)C(O)C(O)C3O)cc2O)cc1O (stereo partly drawn) | – | -4.57%
CC(=O)c1ccc(NS(=O)(=O)c2ccc(-c3cc(C)no3)s2)cc1 | – | -0.0795%
CC(=O)c1c(C)n(S(=O)(=O)c2ccc(Cl)cc2)c2ccc(NS(=O)(=O)c3ccc(Cl)cc3)cc12 | 79.4 µM (active) | –
Cc1ccccc1NC(=O)Cn1c(=O)n(CCc2ccccc2)c(=O)c2ccccc21 | – | -10.9%
CN1C(=O)CN2CCc3ccccc3C2c2cc(Cl)ccc21 (stereo not drawn) | – | -10.7%
Nc1ncc(S(=O)(=O)Nc2ccc(OC(F)(F)F)cc2)cn1 | – | 5.75%
Cn1c(N)c(C(=O)COC(=O)/C=C/c2cccc(C(F)(F)F)c2)c(=O)n(C)c1=O | – | 8.93%
CCOc1cc(C(=S)N2CCOCC2)ccc1O | 79.4 µM (active) | –

Compound | Potency | max response, negative = inhibition
C=C(C)C1CC=C(CO)CC1 (stereo not drawn) | – | 1.87%
COc1ccc(Cc2n[nH]c(=S)n2NC(=O)Nc2ccc(C)cc2)cc1 | – | -6.31%
CCOC(=O)c1c(C)n(S(=O)(=O)c2ccc(C)cc2C)c2ccc(NS(=O)(=O)c3ccc(C)cc3C)cc12 | – | -7.13%
CCOC(=O)C1Sc2[nH]c(=O)sc2C(c2ccc(Cl)cc2)C1C(=O)OCC (stereo not drawn) | 79.4 µM (active) | –
O=C(c1csnn1)N1CCC[C@@]2(CCN(Cc3nccs3)C2)C1 | – | 1.05%
CCOc1cccc2cc(-c3cn4c(n3)sc3cc(C)ccc34)c(=O)oc12 | – | 10.9%
O=C(/C=C/c1ccc(Cl)cc1Cl)c1cccnc1 | 20 µM (active) | –
CCOC(=O)c1c(NC(=O)c2ccc(S(=O)(=O)N(CC)CC)cc2)sc2c1CCCCC2 | – | -15.3%
CC1(C)OC2CO[C@]3(COS(N)(=O)=O)OC(C)(C)OC3C2O1 (stereo partly drawn) | – | -14.1%
Cc1nn2c(=O)cc(COC(=O)c3cccc(NC(=O)COc4ccccc4Cl)c3)nc2s1 | – | 9.23%
CCOc1cc(CNC(=O)c2sc3ncnc(N(C)C4CCCCC4)c3c2C)ccc1OC | – | 5.17%
N#Cc1c(N)sc2c1CCN(C(=O)OCc1ccccc1)C2 | – | -3.82%
O=C(Nc1ccccc1)c1nnsc1S(=O)(=O)c1ccc(Cl)cc1 | 25.1 µM (active) | –
COC(=O)c1ccc(-c2nc3cc(NC(C)=O)ccc3o2)cc1 | – | -22.5%
Cc1ccc(C2CCN(C(=O)c3cnn(-c4ccccc4Cl)c3C3CCN(C(=O)OC(C)(C)C)CC3)C2)cc1 (stereo not drawn) | – | 14.7%
CCOc1ccc(NC(=O)c2c(NC(=O)Cc3ccccc3)sc3c2CCC(C)C3)cc1 (stereo not drawn) | 79.4 µM (active) | –
COc1cc(C(=O)NCc2ccncc2)cc(Br)c1OCc1ccccc1 | – | -8.88%
Cc1oc(-c2ccccc2)nc1Cn1c(SCc2cccc(C(F)(F)F)c2)nc2cccnc21 | – | 2.78%
O=C(COC(=O)Cc1ccc(F)cc1)Nc1cc(S(=O)(=O)N2CCOCC2)ccc1N1CCCC1 | – | 2.6%
O=C(NCc1ccccc1)c1cccc(NC(=O)N2CCSc3ncccc32)c1 | – | 4.27%
Cc1ccccc1NC(=O)CCOc1ccccc1 | – | -6.86% and -22.6%
CC(=O)OC1CCC2(O)CC1(C)CCC1C2CC1(C)C (stereo not drawn) | – | -16.3%
